Inconclusive results are not listed. Entries that show only a call come without a potency. Activity calls are given as the source filed them. The call rests on the fitted dose curve; in most records, active means well fitted inhibition curve with a large enough effect; inconclusive means small, poorly fitted or top-dose-only effect; inactive means flat fitted curve, though single readings scatter.

This assay deals with Calcium and integrin-binding protein 1 (Homo sapiens) (UniProt Q99828). In words: Primary qHTS for Identification of Calcium Integrin Binding Protein 1 (CIB1) Competitor (AID 1508620).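 Further: GST tagged CIB1 binding a fluorescein labelled alphaIIb integrin peptide tracer; top concentration of the series differs between compounds.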 The following applies: CIB1-GST / FITC-alphaIIb peptide fluorescence polarization; series mostly up to 114 µM. The method in brief: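 Fluorescence polarization competition: CIB1-GST (1 uM final) preincubated with compound 15 min at room temperature, then FITC-labeled alphaIIb peptide (100 nM final) added for another 15 min. Polarization read at Ex 480/Em 540.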
Sequence of Calcium and integrin-binding protein 1 (Homo sapiens) (Q99828 whole entry, looked up): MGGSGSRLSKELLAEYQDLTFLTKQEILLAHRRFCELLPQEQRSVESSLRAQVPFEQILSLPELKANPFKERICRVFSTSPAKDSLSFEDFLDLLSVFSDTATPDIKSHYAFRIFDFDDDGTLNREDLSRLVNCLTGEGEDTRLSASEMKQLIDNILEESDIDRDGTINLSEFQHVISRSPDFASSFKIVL
A general note: Quantitative high-throughput screening tests each substance at several concentrations.
Regarding `CC(=O)c1ccc(N2CCN(S(=O)(=O)c3ccc(N4CCCC4=O)cc3)CC2)cc1`, the Potency entry was “inactive”.
Next, `Cc1cc2c(s1)c1cnn(Cc3cccc(F)c3)c(=O)c1n2C`: “inactive”; `CC(=O)N1CCN(c2ccc(NCc3ccc(Br)o3)cc2)CC1`: “inactive”; `CONC(=O)C[C@@H](C#N)NC(=O)[C@@H]1CCCN1C(=O)[C@@H](NC(=O)c1ccc(N)c(Cl)c1)C(C)(C)C`: “inactive”.
As for `Cc1cccc(C)c1-n1c(SCC(=O)Nc2ccc(C(=O)O)cc2)nnc1-c1ccc([S+](=O)([O-])N2CCCC2)cc1`, the entry is “inactive”; as for `Cc1ccc(S(=O)(=O)NC(N)=NCCC[C@@H](NC(=O)CNC(=O)c2ccccc2)C(=O)Nc2cc(C(F)(F)F)ccc2Cl)cc1`, “inactive”.
As for `Cc1ccnc(NC(=S)N2CC3CN(c4cccc(C(F)(F)F)c4)CC3C2)c1` (stereo not given), the entry is “inactive”; as for `O=C1Cc2cc(S(=O)(=O)N3CCN(c4ccc(Br)cc4)CC3)ccc2N1`, “inactive”; as for `CN1CCc2sc(NC(=O)Cc3ccccc3)c(C(=O)Nc3ccc(Cl)cc3)c2C1`, “inactive”.
`COc1ccc(C[C@@H](NS(=O)(=O)c2ccc(C(=O)O)cc2)C(=O)O)cc1`: the Potency entry is “inactive”.
Next, `O=C1CCCC2=C1C(c1[nH]ncc1Cl)N=C(Nc1nc3ccc(Cl)cc3o1)N2` (stereo not given): “inactive”; `COc1cccc(NS(=O)(=O)c2ccc3c(c2)CCC(=O)N3)c1`: “inactive”.
As for `CN(CC(=O)O)c1ncnc2ccc(-c3ccc4c(c3)OCO4)cc12`, the Potency entry was “inactive”.
As for `Cc1cc(C)nc(NC(=S)N2CCN(c3cc(C(F)(F)F)nc(C)n3)CC2)c1`, the entry is “inactive”.
Next, `O=C1NS(=O)(=O)c2cc3c(cc21)C(=O)NS3(=O)=O`: “inactive”; `c1c[nH]c(CNc2ncnc3ccc(-c4ccoc4)cc23)n1`: “inactive”; `CCCCN1C(=O)c2ccccc2C1=O`: “inactive”.
In the case of `O=C(COC(=O)CNC(=O)C1CCCCC1)Nc1ccccc1Cl`, the Potency entry was “inactive”.
Next, `Cc1ccc2nc(NC3=NC4(CCCC4)C4=C(CCCC4=O)N3)oc2c1`: “inactive”; `Cn1nnnc1Sc1ncnc2scc(-c3ccccc3Cl)c12`: “inactive”; `O=C1Cc2cc(S(=O)(=O)N3CCN(c4ccc(Cl)cc4)CC3)ccc2N1`: “inactive”.
Next, `Cc1ccnc(NC(=S)N2CCN(c3ccc(N)cc3)CC2)c1`: “inactive”.
As for `C(#Cc1cccs1)c1cccnc1`, the entry is “inactive”; as for `CCOc1ccc(CCNC(=O)c2cc3sccc3n2Cc2cccc(C)c2)cc1OCC`, “inactive”; as for `COc1ccc(C2c3c(ncn(Cc4ccccc4)c3=N)Oc3ccc4ccccc4c32)cc1OC` (stereo not given), “inactive”.
As for `N=c1c2c(ccn1-c1ccccc1)Oc1ccc3ccccc3c1C2c1ccccc1` (stereo not given), the Potency result is “inactive”.
As for `O=P(c1ccccc1)(c1ccccc1)c1cnc2ccccn12`, the entry is “inactive”; as for `CN(CCc1cccs1)c1ncnc2ccc(-c3ccc4c(c3)OCO4)cc12`, “inactive”; as for `Cc1cnccc1-c1nc(Nc2ccc(F)c(F)c2)c2ccccc2n1`, “inactive”.
As for `O=C1N/C(=C\c2ccco2)C(=O)N1Cc1ccc(F)cc1`, the Potency entry is “inactive”.
As for `CCN(Cc1cccs1)c1ncnc2ccc(-c3ccc4c(c3)OCO4)cc12`, the entry is “inactive”.
As for `CCc1cccc(Nc2nn3c(=O)c4ccccc4nc3s2)c1`, the entry is “inactive”; as for `Nc1ncc(S(=O)(=O)N2CCOCC2)s1`, “inactive”; as for `COc1cccc(C2c3c(ncn(-c4ccccc4)c3=N)Oc3ccc4ccccc4c32)c1` (stereo not given), “inactive”.
As to `CCOC(=O)CC(=O)Nc1ncnc2c1C(c1ccccc1)c1c(ccc3ccccc13)O2` (stereo not given), the Potency result is “inactive”.
Next, `COc1cccc(-c2csc3ncnc(Sc4nnnn4C)c23)c1`: “inactive”; `O=C1Cc2cc(S(=O)(=O)N3CCN(c4ccc(C(F)(F)F)cc4)CC3)ccc2N1`: “inactive”.
As for `O=C(CNC(=O)c1ccccc1)OC(Cc1ccccc1)C(=O)Nc1cc(C(F)(F)F)ccc1Cl` (stereo not given), the entry is “inactive”.
Turning to `O=[S+]([O-])(Nc1ccc(-c2ccccc2)cc1)c1ccc(NCc2ccc(Cl)cc2O)cc1`, the Potency result is “inactive”.
Next, `CC(=O)NC(c1ccco1)c1cc(Cl)c2ccc(N3CCCCC3)nc2c1O` (stereo not given): “inactive”.

These data come from PubChem BioAssay (NCATS).
